Measured values taken from PubChem BioAssay AID1159580 (chemical genetic matrix, 2015).
About 2,000 (36%) of roughly 5,500 compounds were called active. Another 18% or so got no clear call; they are omitted. Rule as the data show it: active = normalized growth mostly below about 0.91 (no sharp cut-off); inconclusive = no clear call, values can overlap the other calls; inactive = mostly above about 0.92. Some of the results follow.

Test: chemical genetic growth profiling, strain panel (AID 1159580);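 also: tested at 20 µM; growth read once vehicle control cultures reached saturation at 30 °C; 1 = growth at the plate median or of vehicle wells; lower values mean less growth of the strain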
Settings: growth OD

Measured: normalized growth

COc1cc(/C=C/C(=O)O)cc(OC)c1OC
inactive: S. cerevisiae deletion strains, locus YJR043C, strain POL32, stronger effect = lower value 0.999 | S. cerevisiae deletion strains, locus YJR066W, strain TOR1, stronger effect = lower value 1.02 | S. cerevisiae deletion strains, locus YKL009W, strain mrt4, stronger effect = lower value 1.03 | S. cerevisiae deletion strains, locus YKL068W, stronger effect = lower value 1.02 | S. cerevisiae deletion strains, locus YKL085W, strain MDH1 (second series), stronger effect = lower value 1.01 | S. cerevisiae deletion strains, locus YKL085W, strain MDH1, stronger effect = lower value 1.01 | S. cerevisiae deletion strains, locus YKL160W, strain elf1, stronger effect = lower value 0.985 | S. cerevisiae deletion strains, locus YKR001C, strain vps1, stronger effect = lower value 1 | S. cerevisiae deletion strains, locus YKR026C, strain gcn3, stronger effect = lower value 0.985 | S. cerevisiae deletion strains, locus YKR091W, strain srl3, stronger effect = lower value 0.98 | S. cerevisiae deletion strains, locus YLL001W, strain dnm1, stronger effect = lower value 0.969 | S. cerevisiae deletion strains, locus YLL026W, stronger effect = lower value 0.995 | S. cerevisiae deletion strains, locus YLL041C, strain sdh2, stronger effect = lower value 0.999 | S. cerevisiae deletion strains, locus YLR027C, strain aat2, stronger effect = lower value 0.998 | S. cerevisiae deletion strains, locus YLR039C, strain RIC1, stronger effect = lower value 1.04 | S. cerevisiae deletion strains, locus YLR058C, strain SHM2, stronger effect = lower value 1.02 | S. cerevisiae deletion strains, locus YLR102C, strain apc9, stronger effect = lower value 1.02 | S. cerevisiae deletion strains, locus YLR113W, strain HOG1, stronger effect = lower value 1.03 | S. cerevisiae deletion strains, locus YLR221C, strain rsa3, stronger effect = lower value 1 | S. cerevisiae deletion strains, locus YLR258W, strain gsy2, stronger effect = lower value 0.993 | S. cerevisiae deletion strains, locus YLR262C, strain YPT6 (second series), stronger effect = lower value 0.994 | S. cerevisiae deletion strains, locus YLR262C, strain YPT6, stronger effect = lower value 1.01 | S. cerevisiae deletion strains, locus YLR268W, strain sec22, stronger effect = lower value 1.02 | S. cerevisiae deletion strains, locus YLR320W, strain mms22, stronger effect = lower value 0.995 | S. cerevisiae deletion strains, locus YLR330W, strain CHS5, stronger effect = lower value 1.01 | S. cerevisiae deletion strains, locus YLR342W, strain FKS1 (second series), stronger effect = lower value 0.999 | S. cerevisiae deletion strains, locus YLR342W, strain FKS1, stronger effect = lower value 0.986 | S. cerevisiae deletion strains, locus YLR357W, strain rsc2, stronger effect = lower value 0.993 | S. cerevisiae deletion strains, locus YLR370C, strain arc18, stronger effect = lower value 0.992 | S. cerevisiae deletion strains, locus YLR371W, strain rom2, stronger effect = lower value 1.06 | S. cerevisiae deletion strains, locus YLR384C, strain iki3, stronger effect = lower value 0.986 | S. cerevisiae deletion strains, locus YLR418C, strain cdc73, stronger effect = lower value 0.975 | S. cerevisiae deletion strains, locus YML016C, strain PPZ1, stronger effect = lower value 1.01 | S. cerevisiae deletion strains, locus YML032C, strain rad52, stronger effect = lower value 1.03 | S. cerevisiae deletion strains, locus YML120C, strain ndi1, stronger effect = lower value 1 | S. cerevisiae deletion strains, locus YML124C, strain tub3, stronger effect = lower value 1.02 | S. cerevisiae deletion strains, locus YMR058W, strain fet3, stronger effect = lower value 0.997 | S. cerevisiae deletion strains, locus YMR078C, strain ctf18, stronger effect = lower value 1.05 | S. cerevisiae deletion strains, locus YMR125W, strain sto1, stronger effect = lower value 0.965 | S. cerevisiae deletion strains, locus YMR129W, stronger effect = lower value 0.996 | S. cerevisiae deletion strains, locus YMR205C, strain PFK2, stronger effect = lower value 0.984 | S. cerevisiae deletion strains, locus YMR223W, strain ubp8, stronger effect = lower value 1.04 | S. cerevisiae deletion strains, locus YMR231W, strain pep5, stronger effect = lower value 0.981 | S. cerevisiae deletion strains, locus YMR263W, strain SAP30, stronger effect = lower value 1.01 | S. cerevisiae deletion strains, locus YMR307W, strain GAS1, stronger effect = lower value 1.04 | S. cerevisiae deletion strains, locus YNL067W, strain RPL9B, stronger effect = lower value 1.01 | S. cerevisiae deletion strains, locus YNL071W, strain lat1, stronger effect = lower value 0.991 | S. cerevisiae deletion strains, locus YNL183C, strain NPR1, stronger effect = lower value 1.03 | S. cerevisiae deletion strains, locus YNL209W, strain ssb2, stronger effect = lower value 0.996 | S. cerevisiae deletion strains, locus YNL233W, strain BNI4, stronger effect = lower value 0.999 | S. cerevisiae deletion strains, locus YNL248C, strain rpa49, stronger effect = lower value 1 | S. cerevisiae deletion strains, locus YNL250W, strain rad50, stronger effect = lower value 1.02 | S. cerevisiae deletion strains, locus YNL271C, strain bni1, stronger effect = lower value 1.02 | S. cerevisiae deletion strains, locus YNL298W, strain CLA4, stronger effect = lower value 1.03 | S. cerevisiae deletion strains, locus YNL307C, strain MCK1, stronger effect = lower value 1.02 | S. cerevisiae deletion strains, locus YNL322C, strain KRE1 (second series), stronger effect = lower value 0.99 | S. cerevisiae deletion strains, locus YNL322C, strain KRE1, stronger effect = lower value 1.01 | S. cerevisiae deletion strains, locus YNR049C, strain mso1, stronger effect = lower value 0.988 | S. cerevisiae deletion strains, locus YNR052C, strain pop2, stronger effect = lower value 1.01 | S. cerevisiae deletion strains, locus YOL006C, strain TOP1, stronger effect = lower value 1.04 | S. cerevisiae deletion strains, locus YOL012C, strain htz1 1.26 | S. cerevisiae deletion strains, locus YOL147C, strain pex11, stronger effect = lower value 1.02 | S. cerevisiae deletion strains, locus YOR001W, strain rrp6, stronger effect = lower value 1.03 | S. cerevisiae deletion strains, locus YOR061W, strain CKA2, stronger effect = lower value 1.02 | S. cerevisiae deletion strains, locus YOR069W, strain VPS5, stronger effect = lower value 1.01 | S. cerevisiae deletion strains, locus YOR070C, strain gyp1, stronger effect = lower value 0.991 | S. cerevisiae deletion strains, locus YOR080W, strain dia2, stronger effect = lower value 0.983 | S. cerevisiae deletion strains, locus YOR083W, strain WHI5, stronger effect = lower value 0.972 | S. cerevisiae deletion strains, locus YOR106W, strain vam3, stronger effect = lower value 0.961 | S. cerevisiae deletion strains, locus YOR136W, strain idh2, stronger effect = lower value 1.01 | S. cerevisiae deletion strains, locus YOR144C, strain elg1, stronger effect = lower value 1.01 | S. cerevisiae deletion strains, locus YOR184W, strain ser1, stronger effect = lower value 1.04 | S. cerevisiae deletion strains, locus YOR231W, strain MKK1, stronger effect = lower value 1.06 | S. cerevisiae deletion strains, locus YOR265W, strain rbl2, stronger effect = lower value 0.983 | S. cerevisiae deletion strains, locus YOR270C, strain vph1, stronger effect = lower value 0.998 | S. cerevisiae deletion strains, locus YOR290C, strain snf2, stronger effect = lower value 0.954 | S. cerevisiae deletion strains, locus YOR316C, strain cot1, stronger effect = lower value 1.02 | S. cerevisiae deletion strains, locus YPL051W, strain arl3, stronger effect = lower value 1 | S. cerevisiae deletion strains, locus YPL078C, strain atp4, stronger effect = lower value 0.987 | S. cerevisiae deletion strains, locus YPL106C, strain sse1, stronger effect = lower value 0.972 | S. cerevisiae deletion strains, locus YPL240C, strain hsp82, stronger effect = lower value 0.989 | S. cerevisiae deletion strains, locus YPL256C, strain CLN2, stronger effect = lower value 0.999 | S. cerevisiae deletion strains, locus YPR119W, strain clb2, stronger effect = lower value 1.03 | S. cerevisiae deletion strains, locus YPR141C, strain kar3, stronger effect = lower value 1.03 | S. cerevisiae deletion strains, locus YPR163C, strain tif3, stronger effect = lower value 1.03 | S. cerevisiae deletion strains, locus YPR167C, strain met16, stronger effect = lower value 1.02 | S. cerevisiae deletion strains, strain wtn01, stronger effect = lower value 1.01 | S. cerevisiae strains, strain wild type, stronger effect = lower value 1.01
